Assay [1] has as its system Human papillomavirus type 1a protein E7 (residues 44-93). Put plainly: small molecules binding HPV E7 44-93 – biochemical, small-molecule microarray, residues 44-93, 635 nm fluorescence, primary screen (AID 1108).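 Further: E7 fragment applied at 1 µg/mL in TBST for 1 h at 4 C; score combines spot fluorescence with its signal to noise ratio.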 The note with it: fluorescence 635 nm, higher = more signal.
Assay [2] in a line: hepatitis C replication reporter changes, two-sided – Huh7 cells, luciferase reporter, HCV replication inhibitor project, primary screen (AID 1109).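 Further: huh7 hepatoma cells harbouring a luciferase neomycin HCV replicon reporter; luciferase luminescence as measure of HCV replicon replication; test concentration not given here.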 The note with it: Huh7 HCV replicon luciferase reporter, 48 h; higher = more signal. In general terms: In a reporter assay the amount or activity of a reporter protein is the signal.
In assay [3] the target is Left-right determination factor 2 (Homo sapiens) (UniProt O00292). Put plainly: small molecules binding LEFTY2 protein – biochemical, small-molecule microarray, 635 nm fluorescence scan, primary screen (AID 1110). The note with it: higher = more signal.
The target in assay [4] is Calmodulin-1 (Homo sapiens) (UniProt P0DP23). Put plainly: small molecules binding calmodulin-1 with EGTA – biochemical, small-molecule microarray, Cy5-labelled CALM1, profiling panel (AID 1111).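 Further: labelled calmodulin applied in Tris saline Tween buffer holding calcium plus EGTA and DTT.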 The note with it: Cy5-CALM1 binding fluorescence, higher = more signal.
The target is the same in assay [5]. Nature of the assay: small molecules binding Ca-loaded calmodulin-1 – biochemical, small-molecule microarray, Cy5-labelled CALM1, plus calcium, artefact control for SMM control-protein annotation, profiling panel (AID 1112).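 Further: score merges spot fluorescence with signal to noise from triplicate slides.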 The note with it: Cy5-CALM1 binding fluorescence, higher = more signal.
Assay [6] can be described thus: probe aWnt5a binding to arrayed compounds – biochemical, biotinylated probe, 635/667 nm fluorescence, primary screen (AID 1113).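 Further: score merges 667 nm fluorescence intensity with signal-to-noise per printed feature.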 As to conditions: small-molecule microarray, higher = more signal.
Assay [7] can be described thus: probe aShh binding to arrayed compounds – biochemical, biotinylated probe, 635/667 nm fluorescence, primary screen (AID 1114).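 Further: probe is biotin-labelled aShh protein from a stem cell growth factor screen; measures binding of labelled protein to compounds printed on the slide; score merges feature fluorescence at 667 nm with signal-to-noise.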 The note with it: small-molecule microarray, higher = more signal.
The nature of assay [8]: probe aNog binding to arrayed compounds – biochemical, biotinylated probe, 635/667 nm fluorescence, primary screen (AID 1115).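 Further: probe is biotinylated aNog protein used at 0.15 µg/mL for 1 h at 4 C; z-score combines 667 nm fluorescence of each spot with its signal to noise.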 As to conditions: small-molecule microarray, higher = more signal.
For assay [9], the target named is Torsin-1A-interacting protein 1 (Homo sapiens) (UniProt Q5JTV8). Nature of the assay: compound microarray binding of lysate hLAP1 – cell lysate, small-molecule microarray, COS7 lysate, 635/667 nm fluorescence, primary screen (AID 1116). As to conditions: 635 nm fluorescence, higher = more signal.
The target in assay [10] is Alpha-bungarotoxin (Bungarus multicinctus) (UniProt P60615). Nature of the assay: compounds binding labelled alpha-BTX control protein – biochemical, small-molecule microarray, Alexa647 label, 635/667 nm fluorescence, artefact control for SMM control protein annotation, profiling panel (AID 1117). As to conditions: alpha-BTX-A647 binding fluorescence, higher = more signal.

The next assay concerns the target Albumin (Bos taurus) (UniProt P02769). Put plainly: compounds binding labelled BSA control protein – biochemical, small-molecule microarray, Alexa647 label, 635/667 nm fluorescence, artefact control for SMM control protein annotation, profiling panel (AID 1118).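 Further: score merges 667 nm emission intensity and signal-to-noise per printed compound spot.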 The note with it: BSA-A647 binding, fluorescence 635 nm, higher = more signal.
A short description of assay [11]: probe aXIP binding to arrayed compounds – biochemical, NeuroSMM set, 635/667 nm fluorescence, primary screen (AID 1119).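 Further: probe is the protein aXip251-270 applied at 1 µg/mL to compound-printed slides; binding of probe to printed compounds measured as 667 nm fluorescence plus signal to noise.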 As to conditions: small-molecule microarray, higher = more signal, called active from +8 up or from −8 down.
The nature of assay [12]: probe aNOTCH3 binding on compound microarray – biochemical, small-molecule microarray, 635/667 nm fluorescence, primary screen (AID 1120).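 Further: probe is a biotin-tagged antibody raised against NOTCH3 rather than NOTCH3 protein; score merges spot fluorescence near 667 nm with spot signal to noise.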 As to conditions: higher = more signal.
The nature of assay [13]: probe aNOTCH2 binding on compound microarray – biochemical, small-molecule microarray, 635/667 nm fluorescence, primary screen (AID 1121).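 Further: score merges feature fluorescence read at 667 nm with its signal to noise.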 As to conditions: higher = more signal.
The target in assay [14] is Carbonic anhydrase 2 (Homo sapiens) (UniProt P00918). Put plainly: compounds binding carbonic anhydrase 2 – biochemical, small-molecule microarray, Alexa647-labelled CAII, profiling panel (AID 1122). The note with it: CAII-A647 binding fluorescence, higher = more signal.
Assay [15] is described as follows: COS7 lysate on small-molecule microarray, probe aHis, 635 nm (AID 1123).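 Further: z-score combines 667nm fluorescence intensity with signal-to-noise per printed compound spot.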 As to conditions: COS7 cell lysate, fluorescence, higher = more signal.
Assay [16] is described as follows: probe aLAP1 signal on lysate-treated microarray – cell lysate, small-molecule microarray, COS7 lysate, primary screen (AID 1124).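 Further: lysate comes from COS7 cells expressing LAP1 and is applied at 0.3 µg/mL; score merges spot fluorescence near 667 nm with signal-to-noise over triplicate slides.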 As to conditions: probe aLAP1, fluorescence, higher = more signal.
In another assay the test system is Sam68 (KHDRBS1). Put plainly: compounds binding KHDRBS1 protein – biochemical, small-molecule microarray, 635 nm fluorescence, primary screen (AID 1125).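 Further: score merges 667 nm channel intensity with signal to noise over triplicate slides.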 As to conditions: higher = more signal.
In assay [17] the test system is Chordin-like protein 2 (CHRDL2). Nature of the assay: compounds binding chordin-like 2 – biochemical, small-molecule microarray, 635 nm fluorescence, primary screen (AID 1126).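 Further: printed compound slides probed with Chrdl2 protein at 4 µg/mL for 1 h at 4 C; score merges 667 nm emission intensity with signal to noise over three replicate slides.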 As to conditions: fluorescence 635 nm, higher = more signal.
In assay [18] the target is Concanavalin-A (Canavalia ensiformis) (UniProt P02866). Put plainly: compounds binding concanavalin A lectin – biochemical, small-molecule microarray, Alexa647 label, 635 nm, artefact control for SMM control protein annotation, primary screen (AID 1127).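 Further: z combines 667 nm emission intensity with signal-to-noise across three replicate slides.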 The note with it: ConA-A647 binding fluorescence, higher = more signal.

Several values for one entry are separate records, joined by “and”; a condition that tells them apart may be missing. Identical values can stand only once. Activity calls are given as the source filed them.

Sequence of Concanavalin-A (Canavalia ensiformis) (P02866 whole entry, looked up): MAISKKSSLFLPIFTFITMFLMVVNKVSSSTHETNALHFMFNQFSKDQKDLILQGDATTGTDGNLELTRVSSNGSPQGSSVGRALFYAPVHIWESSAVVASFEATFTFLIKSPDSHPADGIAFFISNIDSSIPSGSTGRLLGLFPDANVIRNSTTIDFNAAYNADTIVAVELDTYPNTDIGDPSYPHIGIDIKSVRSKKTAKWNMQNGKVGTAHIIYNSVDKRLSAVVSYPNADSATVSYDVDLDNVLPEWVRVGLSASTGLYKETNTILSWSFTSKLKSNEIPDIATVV
Sequence of Alpha-bungarotoxin (Bungarus multicinctus) (P60615 whole entry, looked up): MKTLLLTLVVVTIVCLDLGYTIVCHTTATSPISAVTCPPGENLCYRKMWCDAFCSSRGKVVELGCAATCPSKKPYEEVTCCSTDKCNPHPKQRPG
Sequence of Albumin (Bos taurus) (P02769 whole entry, looked up): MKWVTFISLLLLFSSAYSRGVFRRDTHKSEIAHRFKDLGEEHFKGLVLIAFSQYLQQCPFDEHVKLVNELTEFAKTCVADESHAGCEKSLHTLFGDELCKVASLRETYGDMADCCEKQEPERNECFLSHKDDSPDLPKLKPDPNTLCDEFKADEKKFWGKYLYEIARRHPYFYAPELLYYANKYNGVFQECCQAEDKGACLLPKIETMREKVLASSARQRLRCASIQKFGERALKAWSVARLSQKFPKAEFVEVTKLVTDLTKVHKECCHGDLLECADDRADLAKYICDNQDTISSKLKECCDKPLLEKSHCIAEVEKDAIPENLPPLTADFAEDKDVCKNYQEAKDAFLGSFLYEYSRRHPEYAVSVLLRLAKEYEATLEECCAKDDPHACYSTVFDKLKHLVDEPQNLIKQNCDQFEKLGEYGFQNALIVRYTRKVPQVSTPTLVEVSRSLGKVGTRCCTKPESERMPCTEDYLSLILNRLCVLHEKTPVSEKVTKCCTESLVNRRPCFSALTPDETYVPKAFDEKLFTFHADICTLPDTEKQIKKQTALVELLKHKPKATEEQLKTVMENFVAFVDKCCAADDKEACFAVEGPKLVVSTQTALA
Sequence of Left-right determination factor 2 (Homo sapiens) (O00292 whole entry, looked up): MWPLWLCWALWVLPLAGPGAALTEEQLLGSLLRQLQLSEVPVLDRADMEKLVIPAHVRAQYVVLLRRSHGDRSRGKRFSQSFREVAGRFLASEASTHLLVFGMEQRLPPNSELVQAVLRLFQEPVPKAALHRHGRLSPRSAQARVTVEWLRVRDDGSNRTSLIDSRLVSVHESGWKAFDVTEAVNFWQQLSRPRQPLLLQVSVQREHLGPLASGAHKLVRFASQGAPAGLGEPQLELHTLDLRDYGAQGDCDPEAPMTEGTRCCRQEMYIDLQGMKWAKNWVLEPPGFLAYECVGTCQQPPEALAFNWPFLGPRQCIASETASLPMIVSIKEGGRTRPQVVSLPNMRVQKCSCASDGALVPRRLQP
Sequence of Torsin-1A-interacting protein 1 (Homo sapiens) (Q5JTV8 whole entry, looked up): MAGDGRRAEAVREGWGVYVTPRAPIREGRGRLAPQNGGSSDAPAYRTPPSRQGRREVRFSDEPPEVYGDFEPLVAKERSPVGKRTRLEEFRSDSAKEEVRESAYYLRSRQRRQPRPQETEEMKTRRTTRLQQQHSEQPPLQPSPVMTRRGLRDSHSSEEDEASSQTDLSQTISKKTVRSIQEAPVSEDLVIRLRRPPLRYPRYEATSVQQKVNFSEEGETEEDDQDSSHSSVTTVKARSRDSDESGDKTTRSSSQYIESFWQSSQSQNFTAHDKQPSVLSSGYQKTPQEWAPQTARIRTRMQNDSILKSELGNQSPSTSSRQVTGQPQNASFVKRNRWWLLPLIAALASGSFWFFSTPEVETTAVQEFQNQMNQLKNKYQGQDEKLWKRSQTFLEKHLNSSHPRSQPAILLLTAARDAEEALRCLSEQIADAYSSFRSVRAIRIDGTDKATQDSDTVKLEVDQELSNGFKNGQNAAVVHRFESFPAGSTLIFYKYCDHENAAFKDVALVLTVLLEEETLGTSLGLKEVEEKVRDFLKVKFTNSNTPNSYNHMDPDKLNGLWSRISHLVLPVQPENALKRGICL

For the molecule `C=C[C@@H](OC)[C@H](O)c1ccc(O)c(F)c1`, the composite z-score in assay [1] was -0.829 and -1.4; in [3], -1.68 and -1.07; in assay [4], -0.692 and -1.45; in assay [5], -0.898 and -1.11; in assay [6], -0.328 and -0.268; in assay [7], -0.0553 and -0.0709. The composite z-score in [8] was -0.564 and -0.908; in assay [9], -0.104 and -0.362; in assay [10], -1.14 and -0.617; with Albumin (Bos taurus), -0.131 and 0.529; in assay [12], -0.502 and -0.544; in assay [13], -0.266 and -0.254. Further, the composite z-score was 0.881 and -0.182 in assay [14]; -0.385 and -0.626 in [15]; 1.24 and -1.16 in assay [16]; -0.697 and -1.48 with Sam68 (KHDRBS1); -0.952 and -0.984 in assay [17]; -0.904 and -1.04 in [18]. In addition, the z-score in [2] is 0.0695 and 0.896. In addition, the composite Z-score in assay [11] is 1.31 (inactive) and -0.643 (inactive).
Consider `C=CCN(C(=O)C(c1cccs1)N(CCOCCO)C(=O)/C=C\C(=O)O)c1ccc(OC)cc1` (stereo not given), for which the composite z-score in assay [1] is -2.11 and -1.15; in [3] it was 0.0612 and -1.47; in assay [4], -0.328 and -1.13; in assay [5] it was -0.0309 and 0.36; in assay [6], -0.214 and -0.232; in assay [7] it was -0.291 and -0.138. Besides, the composite z-score was -0.636 and 0.146 in assay [8]; -0.618 and -0.178 in [9]; -0.744 and -2.86 in assay [10]; -0.625 and -1.25 with Albumin (Bos taurus); -0.212 and -0.312 in assay [12]; -0.14 and -0.126 in [13]. Moreover, the composite z-score is -0.655 and -0.65 in assay [14]; -0.718 and -1.36 in assay [15]; 0.164 and -0.531 in assay [16]; -1.75 and -1.35 in the assay with Sam68 (KHDRBS1); -0.166 and -3.29 in assay [17]; -0.337 and -2.28 in assay [18]. In [2], the z-score was 1.49 and 0.42. For the same molecule, the composite Z-score in [11] was 0.347 (inactive) and -0.659 (inactive).
On to `C=CCN(CCCCC)C(=O)C1N(c2c(Cl)cccc2CO)C(=O)C2C(C(=O)O)C3C=CC21O3` (stereo not given), for which the composite z-score was -0.495 and -1.04 in assay [1]; -1.3 and -3.32 in [3]; -0.522 and -1.03 in assay [4]; 0.639 and 0.545 in [5]; -0.292 and -0.23 in assay [6]; -0.214 and -0.262 in [7]. The composite z-score in assay [8] was 0.0029 and 0.0473; in [9] it was 0.443 and -0.697; in assay [10], -1.91 and -1.04; with Albumin (Bos taurus), -1.16 and -0.735; in [12] it was -0.508 and -0.548; in [13] it was -0.245 and -0.184. Besides, the composite z-score in assay [14] is 0.846 and 0.315; in [15] it was -0.115 and -0.621; in [16], -0.0989 and -0.178; with Sam68 (KHDRBS1), -0.331 and -0.297; in assay [17], -2.24 and -2.28; in [18], -1.5 and -0.938. In addition, the z-score in [2] is -1.62 and -0.992. The composite Z-score in assay [11] was -0.823 (inactive) and 0.131 (inactive).
Take `C=C[C@H](C)[C@H](O)c1ccc(O)c2ccccc12`: the composite z-score in [1] is -0.523 and -0.557; in [3] it was -0.796 and -0.399; in assay [4], -1.09 and -1.04; in [5] it was -0.75 and -1.04; in assay [6], -0.244 and -0.12; in [7], -0.0769 and -0.138. Moreover, the composite z-score in assay [8] is -0.37 and -0.46; in assay [9], 0.159 and -0.0387; in assay [10], 0.594 and -0.204; with Albumin (Bos taurus) it was -0.401 and 0.473; in [12] it was -0.36 and -0.229; in [13], -0.109 and -0.114. Moreover, the composite z-score in assay [14] was 0.137 and 0.349; in assay [15] it was -0.0769 and 0.283; in [16], -0.055 and -0.15; with Sam68 (KHDRBS1), -0.512 and -0.791; in assay [17], -0.14 and -0.152; in assay [18], -1.05 and -0.559. Moreover, the z-score in assay [2] was -1.28 and -0.876. Besides, in assay [11], the composite Z-score is 0.0296 (inactive) and -0.906 (inactive).
